PubChem BioAssay (NCATS)
Records with an inconclusive call do not appear. Active and inactive are the calls of the source. The call rests on the fitted dose curve; in most records, active means well fitted curve in the direction sought with a large enough effect; inconclusive means small, poorly fitted or top-dose-only effect, or another doubt; inactive means no such curve, though single readings can be large; an effect the other way counts as inactive or inconclusive.

What was measured:
HACAT = assay: qHTS assay to identify novel small-molecules to repurpose for Merkel cell carcinoma treatment (AID 1296009); conditions: MCC and control cell lines, CellTiter-Glo viability, 72 h; at 44.8 µM (top of the series) unless noted; further: nearly all actives have a fitted effect of over 60% in size
Procedure, shortened: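 qHTS format: cells treated with library compounds in DMSO across 8 (NPC) or 11 (MIPE) concentrations. Readout after 72 hr at 37 degree celsius was CellTiter-Glo luminescence.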

C33A = assay: Primary qHTS to identify gynecologic anti-cancer compounds using libraries of approved drugs and bioactive compounds (AID 1345084); conditions: Gynecologic cancer cell panel viability, ATPlite luminescence, 48 h; series mostly up to 57.5 µM; further: on the % scale 0 is the no-effect control and ±100 the full control effect; nearly all actives have a fitted effect of over 55% in size
Procedure, shortened: (§1)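 Luminescence from the ATPlite ATP-monitoring reagent indicates viable cell number; lower signal means cytotoxicity. Cells received compound 16 h after seeding and were exposed for 48 h across five concentrations.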

CAOV3 = assay: as above; conditions: Gynecologic cancer cell panel viability, ATPlite luminescence, 48 h; series mostly up to 57.5 µM
Procedure, shortened: as §1

CASKI = assay: as above; conditions: Gynecologic cancer cell panel viability, ATPlite luminescence, 48 h; series mostly up to 57.5 µM
Procedure, shortened: as §1

Es-2 = assay: as above; conditions: Gynecologic cancer cell panel viability, ATPlite luminescence, 48 h; series mostly up to 57.5 µM
Procedure, shortened: as §1

HeLa = assay: as above; conditions: Gynecologic cancer cell panel viability, ATPlite luminescence, 48 h; series mostly up to 57.5 µM
Procedure, shortened: as §1

Hek293T = assay: as above; conditions: Gynecologic cancer cell panel viability, ATPlite luminescence, 48 h, control line for the selectivity index; series mostly up to 57.5 µM
Procedure, shortened: as §1

JEG-3 = assay: as above; conditions: Gynecologic cancer cell panel viability, ATPlite luminescence, 48 h; series mostly up to 57.5 µM
Procedure, shortened: as §1

O=C(/C=C/c1ccccc1)OC[C@H]1O[C@@H](OC(=O)c2cc(O)c(O)c(O)c2)[C@H](O)[C@@H](O)[C@@H]1O
inactive: outcome (HACAT) inactive [at 17.4 µM] | Potency (C33A) | Potency (CAOV3) | outcome (CASKI) | Potency (Es-2) | Potency (HeLa) | Potency (Hek293T) | Potency (JEG-3)

COc1ccc(C(=O)CC(=O)O)c2c1C=CC(C)(C)O2
inactive: outcome (HACAT) | Potency (C33A) | Potency (CAOV3) | outcome (CASKI) | Potency (Es-2) | Potency (HeLa) | Potency (Hek293T) | Potency (JEG-3)

CCCCC(=O)N1c2ccccc2NC2=C(C(=O)CCC2)C1c1ccccc1Cl (centres undefined)
inactive: outcome (HACAT) | Potency (C33A) | Potency (CAOV3) | outcome (CASKI) | Potency (Es-2) | Potency (HeLa) | Potency (Hek293T) | Potency (JEG-3)

CC(=O)OC1CC(C(C)(C)O)OC2CCC3(C)OC4=C(C(=O)C=C5C(C)C(OC(C)=O)C6(C)C(C)OC546)C(O)C3C12C (centres undefined)
inactive: outcome (HACAT) inactive [at 17.4 µM] | Potency (C33A) | Potency (CAOV3) | outcome (CASKI) | Potency (Es-2) | Potency (HeLa) | Potency (Hek293T) | Potency (JEG-3)

C[C@]12CC[C@@H]3c4ccc(O)cc4CC[C@H]3[C@@H]1C[C@@H](O[C@@H]1O[C@H](C(=O)O)[C@@H](O)[C@H](O)[C@H]1O)[C@@H]2O
inactive: outcome (HACAT) | Potency (C33A) | Potency (CAOV3) | outcome (CASKI) | Potency (Es-2) | Potency (HeLa) | Potency (Hek293T) | Potency (JEG-3)

COc1ccccc1N1CCN(CCCCNC(=O)c2ccc(-c3cscn3)cc2)CC1
inactive: outcome (HACAT) | Potency (C33A) | Potency (CAOV3) | outcome (CASKI) | Potency (Es-2) | Potency (HeLa) | Potency (Hek293T) | Potency (JEG-3)

CC1C2=CC(=O)OC2(O)CC2C1CCC1C(C)(C)CCC(O)C21C (centres undefined)
inactive: outcome (HACAT) | Potency (C33A) | Potency (CAOV3) | outcome (CASKI) | Potency (Es-2) | Potency (HeLa) | Potency (Hek293T) | Potency (JEG-3)

CC1OC(OC2C(OC(=O)[C@]34CCC(C)(C)C[C@H]3C3=CCC5[C@@]6(C)CC[C@H](OC7OC(C(=O)O)C(O)C(O)C7O)C(C)(C)C6CC[C@@]5(C)[C@]3(C)CC4O)OC(CO)C2O)C(O)C(O)C1OC1OCC(O)C(O)C1O (some centres undefined)
inactive: outcome (HACAT) inactive [at 9.27 µM] | activity change, negative = cytotoxicity (C33A) 6.97% [at 11.6 µM] | activity change, negative = cytotoxicity (CAOV3) 0.294% [at 11.6 µM] | activity change, negative = cytotoxicity (CASKI) 7.85% [at 11.6 µM] | activity change, negative = cytotoxicity (Es-2) -0.633% [at 11.6 µM] | activity change, negative = cytotoxicity (HeLa) 8.57% [at 11.6 µM] | activity change, negative = cytotoxicity (Hek293T) 3.77% [at 11.6 µM] | activity change, negative = cytotoxicity (JEG-3) 3.79% [at 11.6 µM]

CC1CCC2(C)CCC3(C)C(=CCC4C5(C)CCC(O)C(C)(C(=O)O)C5CCC43C)C2C1C (centres undefined)
inactive: outcome (HACAT) inactive [at 17.4 µM] | Potency (C33A) | Potency (CAOV3) | outcome (CASKI) | Potency (Es-2) | Potency (HeLa) | Potency (Hek293T) | Potency (JEG-3)

C[C@@H](c1ccccc1)N(C(N)=NC#N)c1cccc2ncccc12
inactive: outcome (HACAT) | Potency (C33A) | Potency (CAOV3) | outcome (CASKI) | Potency (Es-2) | Potency (HeLa) | Potency (Hek293T) | Potency (JEG-3)

C=C(C(=O)O)[C@@H]1CC[C@@]2(C)CCC[C@@](C)(O)[C@@H]2C1
inactive: outcome (HACAT) | Potency (C33A) | Potency (CAOV3) | outcome (CASKI) | Potency (Es-2) | Potency (HeLa) | Potency (Hek293T) | Potency (JEG-3)

COC(=O)C(Cc1ccccc1)NC(=O)c1ccccc1 (centres undefined)
inactive: outcome (HACAT) | Potency (C33A) | Potency (CAOV3) | outcome (CASKI) | Potency (Es-2) | Potency (HeLa) | Potency (Hek293T) | Potency (JEG-3)

O=C(O)CC1CCC(c2ccc(-c3ccc(Nc4ccc(C(F)(F)F)nc4)cn3)cc2)CC1 (centres undefined)
inactive: outcome (HACAT) | Potency (C33A) | Potency (CAOV3) | outcome (CASKI) | Potency (Es-2) | Potency (HeLa) | Potency (Hek293T) | Potency (JEG-3)

C=C1C[C@]23C[C@@]1(O)CC[C@H]2[C@@]12C=C[C@H](O)[C@@](C)(C(=O)O1)[C@H]2[C@@H]3C(=O)O
inactive: outcome (HACAT) | Potency (C33A) | Potency (CAOV3) | outcome (CASKI) | Potency (Es-2) | Potency (HeLa) | Potency (Hek293T) | Potency (JEG-3)

C=C1CC23CC1CCC2C12OC(=O)C(C)(C(O)CC1O)C2C3C(=O)O (centres undefined)
inactive: outcome (HACAT) | Potency (C33A) | Potency (CAOV3) | outcome (CASKI) | Potency (Es-2) | Potency (HeLa) | Potency (Hek293T) | Potency (JEG-3)

COc1c(C)c(OCC=C(C)C)cc2c1COC2=O
inactive: outcome (HACAT) | Potency (C33A) | Potency (CAOV3) | outcome (CASKI) | Potency (Es-2) | Potency (HeLa) | Potency (Hek293T) | Potency (JEG-3)

CC(=O)OC1CC2C(C)(C)C(=O)C=CC2(C)C2CC(=O)C3=C(CCC3C3=CC(O)OC3=O)C12C (centres undefined)
inactive: outcome (HACAT) inactive; activator [at 17.4 µM] | Potency (C33A) | Potency (CAOV3) | outcome (CASKI) | Potency (Es-2) | Potency (HeLa) | Potency (Hek293T) | Potency (JEG-3)

C/C=C(\C)C(=O)OCC1OC(OC2OC(CO)C(O)C(O)C2O)C(O)C(O)C1O (centres undefined)
inactive: outcome (HACAT) inactive [at 17.4 µM] | Potency (C33A) | Potency (CAOV3) | outcome (CASKI) | Potency (Es-2) | Potency (HeLa) | Potency (Hek293T) | Potency (JEG-3)
